Screening results (PubChem)
Compounds with a hit are over-represented: about 22% of the library has one in this group of screens.
Cycloheximide cs: Cycloheximide Counterscreen for Small Molecule Inhibitors of Shiga Toxin | cell reporter, cycloheximide protein synthesis inhibition counterscreen | max response, % | hit rate 12% among 300,000; in the data active means max response mostly above about 13%, no sharp cut-off; inactive means mostly below about 14%; further: read at 38.3 µM for the half of the compounds with a filed dose; 0% is about no effect
Shiga toxin inh: A qHTS for Small Molecule Inhibitors of Shiga Toxin; hit rate 9.2% among 290,000; Vero cells, Shiga toxin protein synthesis inhibition reporter; inhibition, % at 38.7 µM; in the data active means inhibition mostly above about 28%, no sharp cut-off; inactive means mostly below about 43%; further: 0% is about no effect
Pf growth 96h: Primary qHTS for delayed death inhibitors of the malarial parasite plastid, 96 hour incubation; P. falciparum luciferase reporter growth, 96 h; AID 504834, 2011; hit rate 6.9% among 320,000; Potency, µM (highest dose often 28.7 µM), for the others: at the top dose activity change, negative = inhibition, most hits filed as inhibitors; further: potency means the concentration at half of the fitted maximal effect; on the % scale 0 is the no-effect control and ±100 the full control effect
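Parasite growth measured via integrated firefly luciferase reporter in P. falciparum. Infected erythrocytes at 2% hematocrit, 0.05% parasitemia final were treated 96 hours at 37 C under 5% CO2, and luminescence was read.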
Pf growth 48h: Primary qHTS for delayed death inhibitors of the malarial parasite plastid, 48 hour incubation; P. falciparum luciferase growth in erythrocytes, 48 h; Potency, µM (series often up to 28.7 µM), for the others: at the highest dose activity change, negative = inhibition, usual class: inhibitors; hit rate 5.9% among 310,000; AID 504832, 2011; further: potency means the concentration at half of the fitted maximal effect; on the % scale 0 is the no-effect control and ±100 the full control effect
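A one-generation exposure of luciferase-tagged malaria parasites in RPMI 1640/Albumax erythrocyte culture, 37 C and 5% CO2. Inhibition is inferred from decreased luminescence after adding detection reagent.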
LmPK inhibitor: qHTS Assay for Inhibitors of Leishmania Mexicana Pyruvate Kinase (LmPK); Q27686; Potency, µM (titrated, usually from 57.5 µM), inactives show at the top dose activity change, negative = inhibition, usual class: inhibitors; AID 1721, 2009; hit rate 0.37% among 290,000; purified LmPK, Kinase-Glo ATP luminescence, 1 h; further: potency means the concentration at half of the fitted maximal effect; on the % scale 0 is the no-effect control and ±100 the full control effect
Target sequence (Q27686 whole entry, looked up): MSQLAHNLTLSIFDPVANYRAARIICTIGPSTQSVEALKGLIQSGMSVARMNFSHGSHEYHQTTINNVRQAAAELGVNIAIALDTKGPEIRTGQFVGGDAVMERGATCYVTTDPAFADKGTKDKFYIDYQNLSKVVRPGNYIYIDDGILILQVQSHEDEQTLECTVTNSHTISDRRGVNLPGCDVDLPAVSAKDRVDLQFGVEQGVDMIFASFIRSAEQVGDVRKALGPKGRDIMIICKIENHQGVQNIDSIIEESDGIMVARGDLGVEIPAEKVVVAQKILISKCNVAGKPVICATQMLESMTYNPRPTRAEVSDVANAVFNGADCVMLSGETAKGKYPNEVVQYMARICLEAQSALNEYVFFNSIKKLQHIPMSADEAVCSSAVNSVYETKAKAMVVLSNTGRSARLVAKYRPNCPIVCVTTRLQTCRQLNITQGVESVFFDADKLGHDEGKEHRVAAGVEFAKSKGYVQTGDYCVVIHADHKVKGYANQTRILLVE
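Kinase-Glo luminescence read after 1 h RT reaction of 0.1 nM LmPK with 0.5 mM PEP and 0.1 mM ADP. Activity scaled between uninhibited and enzyme-free controls.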
An asterisk follows results filed as active; i = inactive; u = inconclusive; x = not tested or not shown; [ ] = remark or other dose. Unless noted, the call rests on the fitted dose curve; in most records, active means well fitted inhibition curve with a large enough effect; inconclusive means small, poorly fitted or top-dose-only effect, or another doubt; inactive means no such curve, though single readings can be large or run the other way.

SMILES	Cycloheximide cs	Shiga toxin inh	Pf growth 96h	Pf growth 48h	LmPK inhibitor
O=C(Nc1ccccc1)Nc1ccc2ocnc2c1	42*	67*	420%	i	-23%
Cc1ccc(S(=O)(=O)CCC(=O)OCCOc2cccc(Br)c2)cc1	x	x	u	-14%	x
O=[N+]([O-])c1ccccc1OCCCOc1cccc2cccnc12	29*	x	-25%	28%	6%
CC(Oc1ccc(S(=O)(=O)N2CCCC2)cc1[N+](=O)[O-])C(=O)NC1(C#N)CCCCC1 (centres undefined)	x	x	24%	u	x
CCCn1c(CN2CCN(C(=O)OCC)CC2)nc2cc(NC(=O)CC)ccc21	3	12	50%	u	5%
O=C(CSc1ncccn1)N/N=C/c1ccc(OC2CSC2)cc1	12	24	2%	39%	0%
COc1ccc(CN(C)CC(O)COC(c2ccccc2)c2ccccc2)c(OC)c1OC (centres undefined)	-4	-7	u	10µM*	0%
CC(C)CC(=O)Nc1cccc(-c2nc3ccccc3[nH]2)c1	14*	16	-3%	86%	-4%
O=C(Cc1c[nH]c2ccccc12)N[C@@H](Cc1c[nH]c2ccccc12)C(=O)O	-3	-11	18%	45%	2%
Cn1ccnc1SCC(=O)c1ccc(Cl)cc1	37*	118*	30%	227%	1%
O=C(CSc1ccc2ccccc2c1)NCc1cccs1	32*	15	13%	11%	3%
CCN(CC)c1ccc(C(=O)OCC(=O)N2CCCC2)cc1	29*	59*	18%	24%	-1%
Cc1cccc(NC(=O)c2c(-c3ccccc3)noc2C)n1	1	-23	u	-2%	-3%
COC(=O)c1c(C)[nH]c(/C=N/Nc2ccccc2)c1C	20*	60	u	5.2µM*	2%
CCN(CC(=O)Nc1ccc2c(c1)OCCO2)C(=O)/C=C/c1ccc(F)cc1	29	34	40%	41%	3%
Cc1noc(C)c1S(=O)(=O)N1CCC(C(=O)N2CCN(Cc3ccc4c(c3)OCO4)CC2)CC1	-1	-6	5.9µM*	u	2%
O=C(COC(=O)c1ccc(O)cc1)Nc1ncc(Cl)cc1Cl	-3	-20	0%	11%	0%
CCN(CC)CCCN(Cc1cc2cc3c(cc2[nH]c1=O)OCO3)C(=S)NCCCOC	-2	-10	u	38%	-2%
NC(=O)c1ccccc1OCc1nnc(-c2ccccc2Br)o1	19	65*	-6%	8%	-5%
Cc1cc2nc(CCN(Cc3cccnc3)C(=S)Nc3ccccc3)[nH]c2cc1C	5	5	7.4µM*	12µM*	4%
COC(=O)C1=C(c2ccc(OC)c(OC)c2)C[C@@H]2CC[C@H]1N2C(=O)N1CCCCC1	x	x	6%	u	x
C=CCc1cccc2cc(C(=O)Nc3ccc(F)cc3)c(=O)oc12	11*	0	0%	6%	-7%
Cc1ccccc1N1Cc2ccccc2C1	1	1	-18%	u	3%
NCCc1c[nH]c2ccc(O)cc12	42*	-13	x	x	x
COc1ccc(/C=N/Nc2cc(N(C)C)nc(N(C)C)n2)cc1	3	-10	12µM*	u	2%
SMILES	Cycloheximide cs	Shiga toxin inh	Pf growth 96h	Pf growth 48h	LmPK inhibitor
COc1cccc(/C=C2\N=C(C3CCCCC3)OC2=O)c1OC	52*	13	u	12%	8%
CN(C)C(=O)Oc1noc2cc(Cl)ccc12	10	17	3.3µM*	u	2%
CCCOc1ccc(/C=N/NC(=O)CSCc2ccc([N+](=O)[O-])cc2)cc1OCC	-3	-18	-4%	-17%	0%
CCC(C)NC(=O)c1ccccc1NC(=O)Nc1ccccc1 (centres undefined)	0	-19	41%	40%	-5%
N#Cc1ccccc1S(=O)(=O)N1CCN(CC(O)c2ccccc2)CC1 (centres undefined)	10	-6	u	u	0%
Cn1cccc1Cc1nnc(SCC(=O)Nc2cccc(Cl)c2)n1-c1ccc(F)cc1	-7	-14	8.3µM*	u	3%
Cc1ccc(C2(C)NC(=O)N(CC(=O)NC(C)c3ccccc3)C2=O)cc1 (centres undefined)	-4	-11	-7%	-2%	2%
CCc1ccc(CNC(=O)CCc2cn(C)c3ccccc23)cc1	7	-7	1%	5%	3%
COC(=O)c1ccc(CN2C(=O)NC3(CCCCC3)C2=O)cc1	119*	61*	66%	50%	0%
Cc1ccc(N(CC(=O)NC(C)(C)C)C(=O)CNC(=O)c2cccs2)c(C)c1	-2	2	20%	8.3µM*	-4%
Cc1ccc(NC(=O)C2CCC(N3C(=O)C4CCCCC4C3=O)CC2)cc1 (centres undefined)	-2	-1	10%	-16%	-3%
O=C(c1cccc(S(=O)(=O)N2CCc3ccccc3C2)c1)N1CCN(c2ccccc2)CC1	-5	3	u	-8%	5%
CC(=O)NCC(=O)NC1CC(C)(C)Cc2c1cnn2-c1ccccc1 (centres undefined)	-2	-5	-15%	7%	-2%
Cc1[nH]n(-c2ccc(Br)cc2)c(=O)c1/C=N/NC(=O)c1ccccc1	28*	92*	u	u	-5%
CC(=O)NC(=C(Cl)Cl)S(=O)(=O)c1ccccc1	36*	66*	u	u	-1%
Cc1ccc(-c2cc3cccc[n+]3cc2-c2ccc(C)cc2)cc1	1	17	u	0.41µM*	3%
CS(=O)(=O)c1ccc(Cl)c(NC(=O)COC(=O)C23CC4CC(CC(C4)C2)C3)c1	x	x	8.3µM*	5.2µM*	x
Cc1cc(-c2ccc(C(C)C)c(S(=O)(=O)Nc3cc(C)on3)c2)on1	-1	2	13µM*	17%	5%
CCCCCc1cc(=O)oc2c(C(CCN3CCCC(C)C3)c3cc(OC)c(OC)c(OC)c3)c(OC)cc(OC)c12 (centres undefined)	-6	11	0.37µM*	2.6µM*	11%
COc1ccccc1N1C(=O)C2C3C=CC(CC3)C2C1=O (centres undefined)	-2	-5	-24%	10µM*	4%
COc1ccc(O)c(/C=N/NC(=O)CCC(=O)Nc2ccc(F)cc2)c1	1	-4	45%	-13%	-1%
